According to ChEMBL document CHEMBL3988442, “University of Dundee, Small-Polar-MMV Screening Library” (2021):
Hit rate of the full screen: of about 48,000 compounds, about 13,000 (27%) showed an effect of 50% or more. This is one part of the list.

System: Wolbachia pipientis
Assay: Anti-Wolbachia Cell-Based Screen
Assay type: functional
Design: scale not given: in the data most compounds retested in dose-response had high values
Settings: 5 µM

| SMILES | Percent Effect [%] |
| --- | --- |
| CCC(CNC(=O)Cc1cc(C)on1)Oc1cccc(F)c1 (stereo not given) | 6.278 |
| CN(C)C(=O)[C@H]1C[C@H]2OCC[C@H]2N(Cc2ccc3c(c2)OCO3)C1.O=C(O)C(F)(F)F | 0.2139 |
| CC(C)(C)CNC[C@H]1Cn2c(-c3ccccc3)cnc2CO1 | -15.45 |
| CNS(=O)(=O)c1ccc(C(=O)N2CCCC2c2cnn(C)c2)o1 (stereo not given) | -2.298 |
| CC1CCc2nc(O)c(C(=O)NCCCN3CCN(C)CC3)cc2C1 (stereo not given) | -5.002 |
| Cc1cc(NC(=O)C(C)N2CCN(c3nccs3)CC2)on1 (stereo not given) | -1.934 |
| COCCn1ccc2cc(NC(=O)COC)ccc21 | 1.286 |
| Fc1ccc(CN2CCOC(Cn3cncn3)C2)c2ncccc12 (stereo not given) | -8.547 |
| O=C(C(CNCc1ccncc1)c1ccccc1)N1CCOCC1 (stereo not given) | 0.2839 |
| CNC(=O)C1CCCCN1C(=O)c1cn(CCOC)c2ccccc12 (stereo not given) | -5.579 |
| CNCc1ccc([C@@H]2CN(C(C)=O)C[C@H]2C(=O)N(C)C)cc1.Cl | 99.26 |
| COc1ccc(C[C@H]2CN(C3CCOCC3)CC[C@H]2OCC2CC2)cc1.O=C(O)C(F)(F)F | -41.15 |
| COCCn1cc2c(n1)C(CNCc1nccs1)OCC2.O=C(O)C(F)(F)F.O=C(O)C(F)(F)F (stereo not given) | 108.5 |
| O=C(O)C(F)(F)F.O=C([C@H]1CN(CCc2ccccc2)C[C@H]2OCC[C@@H]12)N1CCCO1 | -7.584 |
| O=C(O)C(F)(F)F.O=C([C@@H]1COC[C@H]2CN(C3CCCC3)C[C@H]21)N1CCC(F)CC1 | -0.4691 |
| Cc1c[nH]c(CN(C)C(=O)CCn2cnc3ccccc32)n1 | -8.611 |
| Cc1ccccc1OC1CCN(C(=O)CNC(=O)N(C)C)CC1 | 13.16 |
| Cc1cc2c(=O)n3c(nc2s1)CCN(C(=O)c1scnc1C)CC3 | -10.56 |
| Cc1nonc1NC(=O)C1SCCc2sccc21 (stereo not given) | -12.22 |
| Cc1cc(C)n(NC(=O)c2ccc(Cl)cc2Cl)c(=O)c1 | 111.9 |
| O=S1(=O)NC(c2ccnc(N3CCOCC3)n2)=Nc2ccccc21 | 140.3 |
| COc1ccccc1Cc1cc(O)nc(NC(C)CN(C)C)n1 (stereo not given) | 91.33 |

| SMILES | Percent Effect [%] |
| --- | --- |
| Cc1ccc(CNC(=O)Nc2nnc(C(C)C)s2)n1C | -5.821 |
| COc1cccc([C@@H]2N[C@H](c3nccs3)Cc3ccsc32)c1OC | 146.2 |
| O=C(CC1CC1)N1CCC2(CC1)CC(Oc1ccccc1)CO2 (stereo not given) | -7.215 |
| CO[C@H]1CN(C(=O)c2ccc3c(c2)OCO3)[C@@H]2COC[C@H]12 | -7.485 |
| Cc1cc(NC(=O)NCCc2cscn2)nn1C | -10.8 |
| Cc1nccc(C(=O)N2CCOC(c3nc(C(C)C)n[nH]3)C2)n1 (stereo not given) | 122.6 |
| CN(c1ncnc2c1cnn2C)C1CCCN(c2cccnn2)C1 (stereo not given) | -20.96 |
| Cc1nc(N)sc1C(=O)N1CCCC(c2nccn2CCCN(C)C)C1 (stereo not given) | 8.356 |
| CN(C)S(=O)(=O)N1CCN(CC2CCOc3ccccc3C2)CC1 (stereo not given) | -1.148 |
| CC(C(=O)N(Cc1ccc(F)cc1)CC(F)(F)F)S(C)(=O)=O (stereo not given) | 19.96 |
| O=C(NCCc1cccc(F)c1)c1nc2c(s1)CCCN2C(=O)C1CC1 | 109.4 |
| O=C(CN1CCCC(Cn2cncn2)C1)NCc1ccco1 (stereo not given) | 1.739 |
| Cn1c2c(ccc1=O)CCN(Cc1ccoc1)CC2.O=C(O)C(F)(F)F | 97.4 |
| CC(C)n1cnc(C2CN(C)c3ccc(C(=O)NC4CCCC4)cc32)n1 (stereo not given) | -4.903 |
| COC(=O)N1CC[C@@]2(C1)[C@H](OC)CN(c1ccccc1)S2(=O)=O | 101.1 |
| COCCNC(=O)NCC(C)c1ccccc1OC (stereo not given) | -10.13 |
| COCCn1ccc2ccc(NC(=O)NCc3noc(C)n3)cc21 | -17.56 |
| OCC(O)CSCc1nnc(-c2ccc(Cl)cc2)o1 (stereo not given) | -3.672 |
| Cc1ncncc1C(=O)N1CCCN(Cc2ncc(Cl)n2C)CC1 | 13.88 |
| CCOCC1COCCC12CCN(C(=O)C1=CCCCC1)CC2 (stereo not given) | 5.493 |
| O=C(CCc1ccc(F)c(F)c1)N1CCCCC1Cn1cccn1 (stereo not given) | 87.24 |
| Cc1cc(C)n(C2CCCN(C(=O)c3ccc(NC4CC4)nc3)C2)n1 (stereo not given) | -9.75 |

| SMILES | Percent Effect [%] |
| --- | --- |
| CNc1cc2c(nn1)CCN(C(=O)c1cccc3c1OCO3)C2 | -1.864 |
| CC(C)=CCC/C(C)=C\CNCc1ccco1 | -4.355 |
| c1ccc2c(c1)CN(c1ncnc3c1CCNC3)CCO2 | -28.26 |
| CCC(=O)N1CCCN(c2cncc(-n3nc(C)cc3C)n2)CC1 | -2.482 |
| CCS(=O)(=O)N1CC[C@H]2C(=O)N(Cc3cccnc3)CCO[C@H]2C1.O=C(O)C(F)(F)F | -12.91 |
| CN(C)C(=O)Cc1ccc(NCc2nccn2C)cc1 | -22.63 |
| CCN1CCCC(c2c(-c3ccccc3)ncn2Cc2csc(N)n2)C1 (stereo not given) | 4.265 |
| CC(C)(C)C(=O)NCCC(=O)NCCc1ccn(-c2ccccc2)n1 | 101.3 |
| Cc1ccc(N2CCC3(CC2)CCN(C2CCOC2)CC3)nn1.O=C(O)C(F)(F)F (stereo not given) | -7.269 |
| CC(C)(C)C(=O)N1CCC2(CNS(=O)(=O)c3cnccc3O2)C1 (stereo not given) | 153.5 |
| NC(=O)CN1CCC2(CC1)CC(=O)c1ccc3ccccc3c1O2 | 103.8 |
| CN1CCCN(C(=O)c2nc3c(s2)CCCN3CC2CC2)CC1 | 15.57 |
| CN1CC[C@]2(CN(C(=O)[C@H]3CCCO3)C[C@H]2c2ccccc2)C1=O | -10.86 |
| c1ccc2c(c1)CC(N1CCCC(NCc3cccc4nonc34)C1)C2 (stereo not given) | -10.52 |
| CCN1CCN(c2ccc(F)cc2C(C)NCc2ccccn2)CC1 (stereo not given) | 9.781 |
| COCC1CN(C(=O)CC2=CCCCC2)Cc2nnn(CC3CC3)c21 (stereo not given) | 25.21 |
| CC(C)c1n[nH]c(C2CN(C(=O)CCCn3cccn3)CCO2)n1 (stereo not given) | -13 |
| c1cnnc(N2CCCC2CNCc2nc(-c3ccsc3)no2)c1 (stereo not given) | 0.4887 |
| CCC(C)(CC(=O)OC)NCc1nc(C)no1 (stereo not given) | -15.67 |
| O=C(CCN1CCC(C(=O)c2cc(F)ccc2F)CC1)NC1CCCC1 | -34 |
| CS(=O)(=O)c1snnc1C1CCN(Cc2cccc(O)c2)CC1 | 145.1 |
